Only some compounds are listed: those with a hit (about 2.9% of all), similar ones and a draw of the others.
N-glyco inh – N-linked glycosylation inhibition. D54 ERlucT glycosylation luciferase reporter, 24 h; percent of 100 nM tunicamycin response. 360,000 compounds, 0.23% hits. reporter increase, % at 12.5 µM;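 active = mean luciferase reporter signal, scaled so untreated is 0 and the glycosylation-blocking control 100, at or above a set limit in every replicate; inconclusive = mean reaches the limit but not every replicate does; inactive = mean below the limit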;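 note: luciferase carries N-glycosylation sites so blocking glycosylation raises the light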
esBAF inh – blocks esBAF chromatin remodeling in mouse ES cells | Bmi1-luciferase knock-in reporter, 24 h; 100% = twice the neutral-well signal | reporter increase, % at 12.5 µM | 350,000 compounds, 2% hits; in the data active = activation above about 40%; inconclusive = no clear call, values can overlap the other calls;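 note: a rise in the Bmi1 reporter signal indicates esBAF inhibition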
Wnt bcat act – Wnt/beta-catenin pathway activation; Wnt/beta-catenin reporter cell assay, activator, plate reader; activation, % at 9.35 µM; 300,000 compounds, 1.2% hits; in the data active = activation above about 30%, passing the limit was not always enough; inconclusive = no clear call, values can overlap the other calls
MITF act – activators of MITF-driven TRPM1 promoter activity in SK-MEL-5 cells. activation, % at 12.5 µM. 300,000 compounds, 0.75% hits. SK-MEL-5 TRPM1-promoter luciferase, 24 h; % of positive control, neutral wells = 0;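 active = mean activation of at least 80% with every replicate also reaching 80%; inconclusive = mean reaches 80% but some replicate falls short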
PvdQ inh – P. aeruginosa PvdQ acylase inhibition | inhibition, % at 10 µM | purified PvdQ acylase, fluorescence plate reader | 340,000 compounds, 0.063% hits; in the data active = inhibition above about 30%, passing the limit was not always enough; inconclusive = no clear call, values can overlap the other calls
Vif inh – HIV Vif inhibition. 340,000 compounds, 0.35% hits. HEK293T cells, Vif self-association by quenched fluorescence, imaging, 24 h. inhibition, % at 7.49 µM; in the data active = inhibition above about 50%, passing the limit was not always enough; inconclusive = no clear call, values can overlap the other calls; inactive = below about 31%
Large screens that a line does not name were inactive; ! = not active in a repeat.

Cc1noc(C)c1NC(=O)N(C)C[C@@H]1OCCCC[C@@H](C)Oc2ccc(NC(=O)NC3CCCCC3)cc2C(=O)N([C@H](C)CO)C[C@H]1C	none (no result: N-glyco inh, Wnt bcat act, MITF act, PvdQ inh, Vif inh)
O=C(C[C@H]1C[C@H]2c3cc(NC(=O)CC4CC4)ccc3O[C@H]2[C@H](CO)O1)NCCc1ccccc1	none (no result: N-glyco inh, Wnt bcat act, MITF act, PvdQ inh, Vif inh)
CCCNC(=O)c1cc(-c2ccc3c(c2)OCO3)on1	Wnt bcat act 33
Cc1cccc([C@@H]2[C@@H]3C(=O)N(Cc4ccccc4)C(=O)[C@@H]3[C@]3(Cc4ccccc4)C(=O)N(c4ccccc4)C(=O)N23)c1	N-glyco inh inconclusive, MITF act inconclusive
O=C(Nc1nc(-c2ccc(Cl)s2)cs1)c1ccccc1	esBAF inh 50 (no result: Vif inh)
CC(C)C#Cc1ccc2c(c1)O[C@@H](CN(C)C(=O)c1cccnc1)[C@H](C)CN([C@H](C)CO)S2(=O)=O	none (no result: N-glyco inh, Wnt bcat act, MITF act, PvdQ inh, Vif inh)
N/C(=N\OC(=O)c1ccccc1Cl)c1ccccn1	none
Clc1cccc(Nc2ncnc3c2cnn3-c2ccccc2)c1	esBAF inh 65
Cc1ccc(S(=O)(=O)N(C)C[C@@H]2Oc3ccc(NC(=O)C4CC4)cc3CC(=O)N([C@@H](C)CO)C[C@@H]2C)cc1	none (no result: N-glyco inh, Wnt bcat act, MITF act, PvdQ inh, Vif inh)
O=C(NCC1CC1)[C@H]1[C@H](CO)[C@H]2Cn3c(ccc(-c4ccccc4F)c3=O)[C@@H]1N2Cc1cccnc1	none (no result: N-glyco inh, Wnt bcat act, MITF act, PvdQ inh, Vif inh)
O=C(Nc1ccccc1)c1cc2ccccc2s1	esBAF inh 45
COc1cccc(/C=N/Nc2c(Cl)cncc2Cl)c1O	esBAF inh inconclusive, MITF act 112.6
Cc1ccc(OCC(=O)NCc2ccccn2)c(Br)c1	esBAF inh 55 (no result: Wnt bcat act, Vif inh)
Cc1[nH]c2ccccc2c1C(=O)COC(=O)c1ccccc1O	esBAF inh 124, MITF act 111
Cc1ccc(S(=O)(=O)Nc2cccc3c2O[C@H](CN(C)Cc2ccc(C(F)(F)F)cc2)[C@@H](C)CN([C@@H](C)CO)C3=O)cc1	none (no result: N-glyco inh, Wnt bcat act, MITF act, PvdQ inh, Vif inh)
O=C(c1ccc(-c2ccccc2Cl)o1)N1CCC1	esBAF inh 84, MITF act inconclusive
C[C@@H]1CCCCO[C@@H](CN(C)C(=O)Nc2ccc(F)cc2)[C@H](C)CN([C@@H](C)CO)C(=O)c2cc(NC(=O)c3ccncc3)ccc2O1	none (no result: N-glyco inh, Wnt bcat act, MITF act, PvdQ inh, Vif inh)
O=C(C[C@@H]1CC[C@@H]2[C@H](COC[C@@H](O)CN2Cc2cc(F)ccc2F)O1)NCc1ccc(Oc2ccccc2)cc1	none (no result: N-glyco inh, Wnt bcat act, MITF act, PvdQ inh, Vif inh)
O=C(C[C@H]1CC[C@@H]2[C@H](COC[C@@H](O)CN2Cc2ccc3c(c2)OCO3)O1)N1CCCCC1	none (no result: N-glyco inh, Wnt bcat act, MITF act, PvdQ inh, Vif inh)
O=C1c2ccccc2C(=O)C1c1ccnc2ccccc12	Wnt bcat act 43.4
Cc1nc2cc(C(=O)O)ccc2s1	esBAF inh 73 (no result: Wnt bcat act)
Cc1ccc(NC(=O)Nc2nnc(Cc3ccc([N+](=O)[O-])cc3)s2)cc1	none (no result: esBAF inh)
C[C@@H]1CN([C@H](C)CO)C(=O)Cc2cc(N(C)C)ccc2O[C@@H]1CN(C)S(=O)(=O)c1ccccc1	none (no result: N-glyco inh, Wnt bcat act, MITF act, PvdQ inh, Vif inh)
N#C[C@H]1[C@@H](c2ccc(C3=CCCCC3)cc2)[C@@H](CO)N1S(=O)(=O)c1ccccc1	none (no result: N-glyco inh, Wnt bcat act, MITF act, PvdQ inh, Vif inh)
Fc1ccc2cnc(C3=CCCCC3)cc2c1	esBAF inh inconclusive, Wnt bcat act 33.3, MITF act 103.4
Cc1ccccc1CSCC(=O)Nc1ccccc1F	esBAF inh 48 (no result: MITF act)
Cc1ccc(S/C=C\C(=O)c2ccccc2)cc1	N-glyco inh 47.1, Wnt bcat act 55.9 (no result: esBAF inh)
COC(=O)c1c(C)[nH]c(C(=O)OCC(=O)c2ccc(C)s2)c1C	MITF act 89 (no result: esBAF inh)
CN(CC1CCOCC1)C(=O)c1ccc2nc(Cc3cccc(Cl)c3)oc2c1	none (no result: esBAF inh, Vif inh)
O=C(Nc1ccc2oc(-c3ccccc3F)nc2c1)c1ccccc1F	esBAF inh 84.9
O=C(c1ccco1)N1CCN(Cc2c(F)cccc2Cl)CC1	esBAF inh 45, Vif inh inconclusive (no result: MITF act)
C[C@H](CO)N1C[C@H](C)[C@H](CN(C)S(C)(=O)=O)Oc2c(NS(C)(=O)=O)cccc2C1=O	none (no result: N-glyco inh, Wnt bcat act, MITF act, PvdQ inh, Vif inh)
Cc1c(OCC(F)(F)F)ccnc1CS(=O)c1nc2ccccc2[nH]1 (stereo not drawn)	esBAF inh 48!
O=C(/C=C/c1ccc(Br)cc1)NC1CCCCCC1	none
COc1cccc(S(=O)(=O)Nc2ccc3c(c2)C(=O)N(C)[C@H]2CC[C@H](CC(=O)O)O[C@@H]2CO3)c1	none (no result: N-glyco inh, Wnt bcat act, MITF act, PvdQ inh, Vif inh)
CCOC(=O)c1[nH]c(C)c(C(=O)Nc2cc(OC)ccc2OC)c1C	N-glyco inh 35, Vif inh 54 (no result: Wnt bcat act)
